# Data: PubChem BioAssay AID2202241 (National Center for Advancing Translational Sciences (NCATS), 2025)
# Calls of active or inactive are those of the source. How the calls were made is not given here. Square brackets hold non-standard residues; d marks the D form. Peptide text beside a SMILES is read from it. Dolaproine = CO[C@@H]([C@@H]1CCCN1)[C@@H](C)C(=O)O; Dil = CC[C@H](C)[C@H](NC)[C@@H](CC(=O)O)OC; NMeV = CN[C@H](C(=O)O)C(C)C
# Assay: Identification of antibody-drug conjugate (ADC) payloads which are substrates of ATP-binding cassette drug efflux transporters: cell line panel data
# Settings: 99 cancer cell line panel, CellTiter-Glo viability, 48 h; active compounds read low
# Source text: Antibody-drug conjugates (ADCs) feature an antibody recognizing a specific protein joined to a potent toxic payload. Numerous antibody-drug conjugates have received FDA approval; however, clinical resistance arises. Resistance mechanisms include decreased expression or mutation of the antibody target, impaired payload release, or increased expression of ATP-binding cassette (ABC) efflux transporters associated with multidrug resistance. We therefore sought to characterize the activity of ADC payloads across a broad set of cancer cell lines. We performed a high-throughput screen with 27 common ADC payloads against a panel of 99 cell lines to assess sensitivity to various payloads. Duocarmycin DM and PNU-159682 were exquisitely toxic across the panel of cancer cell lines of varying origins. These findings highlight the potentially broad applicability of Duocarmycin DM and PNU-159682 as ADC payloads in future ADC development.
# Compounds were sourced from Levena Biopharma (San Diego, CA), Selleck Chem (Houston, TX), ChemieTek (Indianapolis, IN), or Microsource Discovery Systems (Gaylordsville, CT). Cell line sources and culture conditions were as follows: CAL-27 (ATCC: CRL-2095) and Hs 766T (ATCC: HTB-134) were grown in DMEM media +10% FBS. RKO (ATCC: CRL-2577), A-427 (ATCC: […]), BT-20 (ATCC: HTB-19), Detroit562 (ATCC: CCL-138), HARA-B (Cytion: 300465), PA-1 (ATCC: CRL-1572), TCCSUP (ATCC: […]), UM-UC-3 (ATCC: CRL-1749), and WI-38 (ATCC: CCL-75) were grown in EMEM media +10% FBS. AGS (ATCC: CRL-1739) was grown in F12K media +10% FBS. JJN-3 (DSMZ: ACC 541) was grown in IMDM media +20% FBS. 769-P (ATCC: CRL-1933), 786-O (ATCC: CRL-1932), A-375 (ATCC: CRL-1619), A-431 (ATCC: CRL-1555), A-549 (ATCC: CCL-185), A2780 (Cytion: 300491), ACHN (ATCC: CRL-1611), BT-474 (ATCC: HTB-20), BT-549 (ATCC: HTB-122), CCRF-CEM (ATCC: CCL-119), Daudi (ATCC: CCL-213), HaCaT (Cytion: 300493), HCC38 (ATCC: CRL-2314), HCC827 (ATCC: CRL-2868), HCT15 (ATCC: CCL-225), HEL 92.1.7 (ATCC: TIB-180), Hs 352.Sk (ATCC: CRL-7250), Hs578T (ATCC: HTB-126), HT-1080 (ATCC: CCL-121), HuCC-T1 (Riken Bioresource Center: RCB1960), HuP-T3 (DSMZ: ACC 259), HuP-T4 (DSMZ: ACC 223), IM-9 (ATCC: CCL-159), JJ012 (Gift: Karina Galoian (University of Miami)), JM-1 (ATCC: CRL-10423), K-562 (ATCC: CCL-243), Kasumi-3 (ATCC: CRL-2725), KMS-12-BM (DSMZ: ACC 551), LOUCY (ATCC: CRL-2629), LoVo (ATCC: CCL-229), MCF-7 (ATCC: HTB-22), MDA-MB-231 (ATCC: HTB-26), MDA-MB-436 (ATCC: HTB-130), MDA-MB-468 (ATCC: HTB-132), MIA PaCa-2 (ATCC: CRL-1420), MM1.R (ATCC: CRL-2975), MM1.S (ATCC: CRL-2974), NALM-6 (ATCC: CRL-3273), NCI-H1299 (ATCC: CRL-5803), NCI-H1355 (ATCC: CRL-5865), NCI-H1395 (ATCC: CRL-5868), NCI-H1437 (ATCC: CRL-5872), NCI-H2122 (ATCC: CRL-5985), NCI-H2170 (ATCC: CRL-5928), NCI-H226 (ATCC: CRL-5826), NCI-H23 (ATCC: CRL-5800), NCI-H322M (NIH: NCI-60), NCI-H460 (ATCC: HTB-177), NCI-H522 (ATCC: CRL-5810), NCI-H929 (ATCC: CRL-3580), NIH 3T3 (ATCC: CRL-1658), OCI-M2 (DSMZ: ACC 619), OPM-2 (DSMZ: ACCC 50), OVCAR-3 (ATCC: HTB-161), OVCAR-4 (Gift: Phil Lorenzi MD Anderson), OVCAR-8 (Gift: Phil Lorenzi MD Anderson), Panc 10.05 (ATCC: CRL-2547), PANC-1 (ATCC: CRL-1469), Pfeiffer (ATCC: CRL-2632), PL45 (ATCC: CRL-2558), PSN1 (ATCC: CRL-3211), Raji (ATCC: CCL-86), RD (Gift: Mari Yohe NCI), RPMI-8226 (ATCC: CRM-CCL-155), RS4;11 (ATCC: CRL-1873), SK-BR-3 (ATCC: HTB-30), SK-MEL-28 (ATCC: HTB-72), SMS-CTR (Gift: Mari Yohe NCI), SNU-16 (ATCC: CRL-5974), SU-DHL-8 (ATCC: CRL-2961), SU.86.86 (ATCC: CRL-1837), SW1990 (ATCC: CRL-2172), SW403 (ATCC: CCL-230), SW480 (ATCC: CCL-228), SW579 (ATCC: HTB-107), T-47D (ATCC: HTB-133), T24 (ATCC: HTB-4), and U-937 (ATCC: CRL-1593.2) were grown in RPMI +10% FBS. U266B1 (ATCC: TIB-196) were grown in RPMI +15% FBS. ME-1 (ATCC: HB-119), MOLM-13 (DSMZ: ACC 554), AMO1 (DSMZ: ACC 538), MOLP-8 (DSMZ: ACC 569), MV4-11 (ATCC: CRL-9591), PL-21 (DSMZ: ACC 536), and L-363 (DSMZ: ACC 49) were grown in RPMI +20% FBS. […]
row,Compound,viability AUC
1,CN(C)CCOc1ccc2[nH]c(C(=O)N3C[C@@H](CCl)c4c3cc(O)c3ccccc43)cc2c1,514 (active)
2,CCN(C(C)=O)[C@H]1CO[C@@H](O[C@H]2[C@H](O[C@H]3C#C/C=C\C#C[C@]4(O)CC(=O)C(NC(=O)OC)=C3/C4=C\CSSSC)O[C@H](C)[C@@H](NO[C@H]3C[C@H](O)[C@H](SC(=O)c4c(C)c(I)c(O[C@@H]5O[C@@H](C)[C@H](O)[C@@H](OC)[C@H]5O)c(OC)c4OC)[C@@H](C)O3)[C@@H]2O)C[C@@H]1OC,700 (active)
3,COC(=O)c1cc2c3c(cc(O)c2[nH]1)N(C(=O)c1cc2cc(OC)c(OC)c(OC)c2[nH]1)CC3CCl (stereo unspecified),651 (active)
4,CC(C)(C)OC(=O)Nc1ccc2[nH]c(C(=O)N3C[C@@H](CCl)c4c3cc(O)c3ccccc43)cc2c1,645 (active)
5,COc1cc2cc(c1Cl)N(C)C(=O)C[C@H](O)[C@]1(C)O[C@H]1[C@H](C)C1C[C@@](O)(NC(=O)O1)[C@H](OC)/C=C/C=C(\C)C2,1010 (active)
6,CCN[C@H]1CO[C@@H](O[C@H]2[C@H](O[C@H]3C#C/C=C\C#C[C@]4(O)CC(=O)C(NC(=O)OC)=C3/C4=C\CSSSC)O[C@H](C)[C@@H](NO[C@H]3C[C@H](O)[C@H](SC(=O)c4c(C)c(I)c(O[C@@H]5O[C@@H](C)[C@H](O)[C@@H](OC)[C@H]5O)c(OC)c4OC)[C@@H](C)O3)[C@@H]2O)C[C@@H]1OC,635 (active)
7,CC[C@H](C)[C@@H]([C@@H](CC(=O)N1CCC[C@H]1[C@H](OC)[C@@H](C)C(=O)N[C@@H](Cc1ccccc1)C(=O)O)OC)N(C)C(=O)[C@@H](NC(=O)[C@@H](NC)C(C)C)C(C)C (H-[NMeV]V[Dil][Dolaproine]F-OH),938 (active)
8,CC[C@H](C)[C@@H]([C@H](N)CC(=O)N1CCC[C@H]1[C@H](OC)[C@@H](C)C(=O)N[C@@H](Cc1ccccc1)c1nccs1)N(C)C(=O)[C@@H](NC(=O)[C@H](C(C)C)N(C)C)C(C)C,769 (active)
9,COc1cccc2c1C(=O)c1c(O)c3c(c(O)c1C2=O)C[C@@](O)(C(=O)CO)C[C@@H]3O[C@H]1C[C@H]2[C@H](O[C@@H]3[C@@H](OC)OCCN32)[C@H](C)O1,549 (active)
10,CC[C@H](C)[C@@H]([C@H](N)CC(=O)N1CCC[C@H]1[C@H](OC)[C@@H](C)C(=O)N[C@@H](Cc1ccccc1)c1nccs1)N(C)C(=O)[C@@H](NC(=O)[C@@H](NC)C(C)C)C(C)C,738 (active)
11,COc1ccc(C2=CN3C(=O)c4cc(OC)c(OCCCOc5cc6c(cc5OC)C(=O)N5C=C(c7ccc(N)cc7)C[C@@H]5C=N6)cc4N=C[C@H]3C2)cc1,762 (active)
